Results filed as inconclusive are left out. Entries that show only a call come without a potency. Activity calls are given as the source filed them. The call rests on the fitted dose curve; in most records, active means well fitted inhibition curve with a large enough effect; inconclusive means small, poorly fitted or top-dose-only effect; inactive means flat fitted curve, though single readings scatter.
target: Calcium and integrin-binding protein 1 (Homo sapiens) (UniProt Q99828); assay: Primary qHTS for Identification of Calcium Integrin Binding Protein 1 (CIB1) Competitor (AID 1508620); settings: CIB1-GST / FITC-alphaIIb peptide fluorescence polarization; series mostly up to 114 µM; further: top concentration of the series differs between compounds
Sequence (Q99828 whole entry, looked up): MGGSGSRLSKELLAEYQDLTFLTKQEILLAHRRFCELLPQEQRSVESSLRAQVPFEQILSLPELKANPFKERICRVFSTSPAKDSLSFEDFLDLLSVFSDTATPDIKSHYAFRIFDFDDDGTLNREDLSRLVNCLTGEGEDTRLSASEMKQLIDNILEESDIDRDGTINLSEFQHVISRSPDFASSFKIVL
Summary of the method: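 Fluorescence polarization competition: GST-tagged CIB1 (1 uM final) preincubated with compound 15 min at room temperature, then FITC-labelled alphaIIb peptide (100 nM final) added. After 15 min at room temperature, polarization read at Ex 480/Em 540.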

| SMILES | Potency |
| --- | --- |
| CC(C)(C)C(=O)N1CCN(c2cccc(Nc3nn4c(=O)c5ccccc5nc4s3)c2)CC1 | inactive |
| Cn1nnnc1Sc1ncnc2scc(-c3ccc([N+](=O)[O-])cc3)c12 | inactive |
| CC(C)(C)c1ccc(C[C@H](C(=O)O)N2C(=O)c3ccc(C(=O)O)cc3C2=O)cc1 | inactive |
| Cc1ccc(OCCn2c(CCNC(=O)Cc3cccc4ccccc34)nc3ccccc32)cc1 | inactive |
| COc1cccc(C2c3c(ncn(-c4ccccc4)c3=N)Oc3ccc4ccccc4c32)c1 (centres undefined) | inactive |
| N#Cc1ccc(C[C@@H](NS(=O)(=O)c2ccc(C(=O)O)cc2)C(=O)O)cc1 | inactive |
| Cc1noc(C)c1-c1csc(N2CCC(C(N)=O)CC2)n1 | inactive |
| Cn1nnnc1Sc1ncnc2scc(-c3ccc4c(c3)OCO4)c12 | inactive |
| CN(c1ccccc1)c1ccc(CNc2nn3c(=O)c4ccccc4nc3s2)cc1 | inactive |
| O=C(O)c1ccc2c(c1)C(=O)N([C@@H](Cc1ccc(O)cc1)C(=O)O)C2=O | inactive |
| Cc1ccc(CNc2ccc(N3CCN(C)CC3)cc2)cc1 | inactive |
| CC(=O)Nc1sc2c(c1-c1ccc3c(c1)CCO3)CCNC2 | inactive |
| O=S1(=O)N=C(Oc2cccc3ccccc23)c2ccccc21 | inactive |
| N#Cc1nc(Nc2cccc(C(F)(F)F)c2)nc(NC2CCCC2)n1 | inactive |
| Cc1cc(NC(=O)Nc2nnc(C3CCCCC3)s2)ccc1F | inactive |
| Cn1c2ccsc2c2cnn(Cc3ccccc3F)c(=O)c21 | inactive |
| O=C1CCCC2=C1C(c1[nH]ncc1Cl)N=C(Nc1nc3cccc(Cl)c3o1)N2 (centres undefined) | inactive |
| Cn1nnnc1Sc1ncnc2scc(-c3cccc([N+](=O)[O-])c3)c12 | inactive |
| CC(C)(C)c1ccc(NC(=O)c2cccs2)cn1 | inactive |
| COc1cccc(NC(=S)N2CCN(c3cc(C(F)(F)F)cc(C(F)(F)F)c3)CC2)n1 | inactive |

| SMILES | Potency |
| --- | --- |
| Cc1cn([C@H]2C[C@H](N[S+](=O)([O-])Cc3cccc(Cl)c3)[C@@H](CO)O2)c(=O)[nH]c1=O | inactive |
| COc1cc(/C=C2\C(=O)Nc3ccccc32)ccc1O | inactive |
| COc1cccc(C2c3c(ncn(-c4cccc(F)c4)c3=N)Oc3ccc4ccccc4c32)c1 (centres undefined) | inactive |
| Oc1ccc(/C=C/c2ccccc2)c2cccnc12 | inactive |
| COc1cccc(Cn2ncc3c4sc(B(O)O)cc4n(C)c3c2=O)c1 | inactive |
| Cc1ccc(C)c(OC2=NS(=O)(=O)c3ccccc32)c1 | inactive |
| CC1(C)CC(=O)C2=C(C1)NC(Nc1nc3ccccc3o1)=NC21CCCCC1 | inactive |
| O=C(C1CCN(c2nc(-c3ccc(Br)cc3)cs2)CC1)N1CCNCC1 | inactive |
| Clc1ccccc1-c1ccc2ncnc(NCc3ccc4c(c3)OCO4)c2c1 | inactive |
| Cc1cc2c(s1)c1cnn(Cc3c(F)cccc3C(F)(F)F)c(=O)c1n2C | inactive |
| Cc1ccc(N2C(=O)c3ccccc3C2=O)c(C)c1 | inactive |
| Cc1cccc(CNc2ccc(S(=O)(=O)Nc3nccs3)cc2)c1O | inactive |
| O=C(Cc1ccccc1)Nc1sc2c(c1C(=O)Nc1ccc(Cl)cc1)CCOC2 | inactive |
| COc1ccc(C2Nc3ccccc3C(=O)N2Cc2ccccc2)cc1COc1c(C)cc(NC(C)=O)cc1C (centres undefined) | inactive |
| COc1cccc(S(=O)(=O)N2CCN(S(=O)(=O)c3ccc4c(c3)OCCO4)CC2)c1 | inactive |
| N#CN1CCC(NS(=O)(=O)c2cccc(C(F)(F)F)c2)CC1 | inactive |
| Cc1ccc(OCCn2c(CCNC(=O)c3ccccc3F)nc3ccccc32)cc1 | inactive |
| CC(=O)NC(c1cc(F)c2cccnc2c1O)C(C)C (centres undefined) | inactive |
| O=C1CCCC2=C1C(c1[nH]ncc1Cl)N=C(Nc1ccccn1)N2 (centres undefined) | inactive |
